Unmarked numbers belong to inactive results. Calls of active or inactive are those of the source. Unless noted, no stated cut-off is given here; in the data, active means inhibition above about 33%; inactive means the rest.
Target: Steroidogenic factor 1 (Homo sapiens) (UniProt Q13285)
Test: SF1 (NR5A1) inverse agonists, counter-screen for LRH-1 inverse agonist project, cell-based, luminescence, high throughput (AID 651614; in the data active means inhibition above about 44%;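 further: cells cotransfected with StAR promoter reporter and SF1 expression vector; 0% = vehicle on cells with receptor and 100% = vehicle on cells lacking receptor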)
Conditions: cell-based SF1 luciferase reporter, at 3.6 µM, hits give high values

Sequence of Steroidogenic factor 1 (Homo sapiens) (Q13285 whole entry, looked up): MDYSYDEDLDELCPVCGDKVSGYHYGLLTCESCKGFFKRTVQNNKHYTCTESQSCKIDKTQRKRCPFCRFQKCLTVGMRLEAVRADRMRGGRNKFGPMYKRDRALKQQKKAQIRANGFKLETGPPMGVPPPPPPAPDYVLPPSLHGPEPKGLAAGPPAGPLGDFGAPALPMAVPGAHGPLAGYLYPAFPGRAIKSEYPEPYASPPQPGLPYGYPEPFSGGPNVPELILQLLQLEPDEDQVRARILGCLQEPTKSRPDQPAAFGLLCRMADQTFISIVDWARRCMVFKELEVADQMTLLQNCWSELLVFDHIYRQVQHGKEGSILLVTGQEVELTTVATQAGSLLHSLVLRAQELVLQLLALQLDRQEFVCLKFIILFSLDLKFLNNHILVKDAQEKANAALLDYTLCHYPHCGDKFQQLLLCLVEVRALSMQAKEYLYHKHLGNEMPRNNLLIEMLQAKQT

SMILES | inhibition
O=C(Nc1c(F)cccc1F)c1cnc(N2CCN(c3ccccn3)CC2)c2ccccc12 | 35.2%
O=[N+]([O-])c1ccc(N2CCCCC2)cc1N1CCOCC1 | 54.9% (active)
Cc1no[n+]([O-])c1COc1ccccc1/C=N/n1nnnc1N | 43% (active)
Cc1cccc(-c2cc(NCCc3cccnc3)n3nccc3n2)c1 | 41.3%
CCN1C(=O)c2cccc3c(NC(=O)c4ccc(S(=O)(=O)N5CCOCC5)cc4)ccc1c23 | 62.7% (active)
COc1cccc2sc(N3CCN(C(=O)c4ccc([N+](=O)[O-])o4)CC3)nc12 | 70.4% (active)
COc1cc(NC(=O)CCl)ccc(=O)c1 | 68.2% (active)
CCOC(=O)N1CCN(C(=O)CCl)CC1 | 57.9% (active)
O=C(COc1cccc2c1CCNC2=O)Nc1cccc(C(F)(F)F)c1 | 29.9%
O=C(COC(=O)c1ccc[n+]([O-])c1)Nc1ccc([N+](=O)[O-])cc1Cl | 56.2% (active)
COc1ccc(C[C@@H]2OC3(C=CC(=O)C=C3)O[C@H]2Cc2ccc(OC)cc2)cc1 | 66% (active)
Cc1cc(C(=O)NC2CCCc3c2cnn3-c2cccc(C)c2C)n(C)n1 (stereo not given) | 58.4% (active)
O=C(Nc1cccnc1)c1ccc([N+](=O)[O-])s1 | 51% (active)
O=Cc1ccc(N2CCCCCC2)cc1 | 56% (active)
CCOC(=O)C(C)Oc1cccc2c(=O)n(CC(=O)Nc3ccc4c(c3)OCCO4)ccc12 (stereo not given) | 51.7% (active)
O=C(Nc1ccc(Cc2ccncc2)cc1)c1cccc([N+](=O)[O-])c1 | 51.9% (active)
Cc1cccc(CSC(Nc2ccc(F)cc2)=C(C#N)C#N)c1 | 29.4%
COc1cccc(/C=N/Nc2nc(Nc3ccccc3)nc(-n3nc(C)cc3C)n2)c1O | 0.2%
Nc1nc(-c2ccccc2)[nH]c(=O)c1N=O | 49.4% (active)
CC(=O)Nc1cc(-c2cccnc2)cn2c(-c3ccc(F)cc3)cnc12 | 40.5%

Tested on: not listed separately
Test: VP16 transactivation reporter inhibitors, counter-screen for LRH-1 inverse agonist project, cell-based, luminescence, high throughput (AID 651615)
Conditions: Gal4-VP16 luciferase reporter cells, at 3.6 µM, hits give high values

SMILES | inhibition
Cc1nc2ccccc2n1/N=C/c1ccc([N+](=O)[O-])o1 | 15%
Nc1nc2ccc(Cl)cc2cc1C(=O)NCc1ccc(Oc2ccccc2)cc1 | 45.7% (active)
CCOC(=O)c1c(NC(=O)/C=C/C(=O)O)sc(C)c1-c1ccc(Cl)cc1 | 5.25%
O=C(CCl)NCc1cc(-c2ccc(Cl)cc2)no1 | -3.6%
CCc1ccccc1NC(=O)CSc1nc2n[nH]c(C)c2c(=N)n1-c1cccc(OC)c1 | -17.4%
Cc1no[n+]([O-])c1COc1ccc(/C=C2\NC(=S)NC2=O)cc1 | -19.4%
CCCc1cc(=O)oc2c(C)c(OCC(=O)NC3CC(C)(C)NC(C)(C)C3)ccc12 | 9.82%
CC(=O)Nc1ncc(Cc2cc(Cl)ccc2Cl)s1 | 2.54%
CCOc1ccc(CCNC(=O)COC(=O)c2cc(S(=O)(=O)N3CCOCC3)ccc2F)cc1OCC | -4.44%
O=C(N/N=C/c1ccc([N+](=O)[O-])s1)c1ccccc1Br | 14%
CCOC(=O)C1CCN(Cc2cc(Cl)c3ccccc3c2O)CC1 | 2.83%
O=C(NCCN1C(=O)S/C(=C\c2ccc(OC(F)F)cc2)C1=O)c1cnccn1 | 14.9%
N#Cc1ccc(NC(=O)COc2ccc(-n3cnnn3)cc2)cc1 | -2.83%
COc1ccc(NS(=O)(=O)c2ccc(OCC(=O)N3CCOCC3)cc2)cc1Cl | 6.15%
CCN(CC)C1Oc2cc3c(cc2C(c2cc(OC)c(OC)c(OC)c2)C1C)OCO3 (stereo not given) | 25.9%
O=C(Nc1c(F)cccc1F)c1cnc(N2CCN(c3ccccn3)CC2)c2ccccc12 | 17.4%
O=[N+]([O-])c1ccc(N2CCCCC2)cc1N1CCOCC1 | -5.18%
Cc1no[n+]([O-])c1COc1ccccc1/C=N/n1nnnc1N | -13.9%

SMILES | inhibition
Cc1cccc(-c2cc(NCCc3cccnc3)n3nccc3n2)c1 | -2.05%
CCN1C(=O)c2cccc3c(NC(=O)c4ccc(S(=O)(=O)N5CCOCC5)cc4)ccc1c23 | -60.9%
COc1cccc2sc(N3CCN(C(=O)c4ccc([N+](=O)[O-])o4)CC3)nc12 | -23.4%
COc1cc(NC(=O)CCl)ccc(=O)c1 | -57%
CCOC(=O)N1CCN(C(=O)CCl)CC1 | -8.13%
O=C(COc1cccc2c1CCNC2=O)Nc1cccc(C(F)(F)F)c1 | -20.7%
O=C(COC(=O)c1ccc[n+]([O-])c1)Nc1ccc([N+](=O)[O-])cc1Cl | 1.26%
COc1ccc(C[C@@H]2OC3(C=CC(=O)C=C3)O[C@H]2Cc2ccc(OC)cc2)cc1 | 70.6% (active)
Cc1cc(C(=O)NC2CCCc3c2cnn3-c2cccc(C)c2C)n(C)n1 (stereo not given) | 59.1% (active)
O=C(Nc1cccnc1)c1ccc([N+](=O)[O-])s1 | 11.1%
O=Cc1ccc(N2CCCCCC2)cc1 | -13.3%
CCOC(=O)C(C)Oc1cccc2c(=O)n(CC(=O)Nc3ccc4c(c3)OCCO4)ccc12 (stereo not given) | -1.21%
O=C(Nc1ccc(Cc2ccncc2)cc1)c1cccc([N+](=O)[O-])c1 | 0.73%
Cc1cccc(CSC(Nc2ccc(F)cc2)=C(C#N)C#N)c1 | 17.7%
COc1cccc(/C=N/Nc2nc(Nc3ccccc3)nc(-n3nc(C)cc3C)n2)c1O | -6.05%
Nc1nc(-c2ccccc2)[nH]c(=O)c1N=O | -10.9%
CC(=O)Nc1cc(-c2cccnc2)cn2c(-c3ccc(F)cc3)cnc12 | 0.11%
